{"source": "PubChem BioAssay (NCATS)", "key": {"[1]": {"assay": "qHTS assay for small molecule antagonists of peroxisome proliferator-activated receptor delta signaling (AID 588535; active = well fitted inhibition curve with a large enough effect in the signal ratio, with a control signal flat, not every such curve was filed as active; the % refers to the signal ratio)", "details": "HEK293T PPARd-UAS-bla, beta-lactamase FRET ratio, 18 h; 460 nm channel", "method_in_brief": "(§1)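 HEK293T PPAR-delta-UAS-bla cells, 4000/well, 2% charcoal/dextran FBS; 5 h 37 C; cpd titration; 18 h 37 C; CCF4 2 h RT; FI 460/530 nm; Hill fit → IC50, efficacy.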"}, "[2]": {"molecular_target": "Peroxisome proliferator-activated receptor delta (Homo sapiens) (UniProt Q03181)", "assay": "qHTS assay for small molecule antagonists of peroxisome proliferator-activated receptor delta signaling (AID 588535)", "method_in_brief": "as §1"}, "[3]": {"molecular_target": "Thyroid hormone receptor beta (Homo sapiens) (UniProt P10828)", "sequence (P10828 whole entry, looked up)": "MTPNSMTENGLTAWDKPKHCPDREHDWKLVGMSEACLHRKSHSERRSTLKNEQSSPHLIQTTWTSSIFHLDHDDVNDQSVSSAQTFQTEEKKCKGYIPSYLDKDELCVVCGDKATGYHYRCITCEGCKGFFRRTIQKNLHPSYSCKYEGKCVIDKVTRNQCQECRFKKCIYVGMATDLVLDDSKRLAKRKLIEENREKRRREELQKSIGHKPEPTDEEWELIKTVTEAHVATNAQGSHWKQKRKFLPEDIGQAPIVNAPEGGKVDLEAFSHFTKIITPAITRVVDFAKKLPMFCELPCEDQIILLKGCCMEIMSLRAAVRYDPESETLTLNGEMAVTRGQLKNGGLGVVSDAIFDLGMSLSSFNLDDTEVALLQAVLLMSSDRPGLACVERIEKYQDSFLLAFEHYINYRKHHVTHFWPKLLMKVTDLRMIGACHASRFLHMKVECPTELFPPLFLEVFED", "assay": "qHTS assay for small molecule antagonists of thyroid hormone receptor beta signaling (AID 588547; active = well fitted inhibition curve with a large enough effect in the signal ratio, with a control signal flat, not every such curve was filed as active; the % refers to the signal ratio)", "details": "TR-UAS-bla HEK293, beta-lactamase ratio, antagonist mode, 18 h", "method_in_brief": "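Inhibition of T3-driven (0.4nM final) beta-lactamase reporter activity was measured over 0.59 nM to 92 uM compound after 18 h at 37 C. The cells were GripTite HEK293 TR-UAS-bla in charcoal/dextran-stripped serum, with CCF4 ratio read-out and IC50 from Hill fits.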"}, "[4]": {"molecular_target": "Peroxisome proliferator-activated receptor gamma (Homo sapiens) (UniProt P37231)", "sequence (P37231 whole entry, looked up)": "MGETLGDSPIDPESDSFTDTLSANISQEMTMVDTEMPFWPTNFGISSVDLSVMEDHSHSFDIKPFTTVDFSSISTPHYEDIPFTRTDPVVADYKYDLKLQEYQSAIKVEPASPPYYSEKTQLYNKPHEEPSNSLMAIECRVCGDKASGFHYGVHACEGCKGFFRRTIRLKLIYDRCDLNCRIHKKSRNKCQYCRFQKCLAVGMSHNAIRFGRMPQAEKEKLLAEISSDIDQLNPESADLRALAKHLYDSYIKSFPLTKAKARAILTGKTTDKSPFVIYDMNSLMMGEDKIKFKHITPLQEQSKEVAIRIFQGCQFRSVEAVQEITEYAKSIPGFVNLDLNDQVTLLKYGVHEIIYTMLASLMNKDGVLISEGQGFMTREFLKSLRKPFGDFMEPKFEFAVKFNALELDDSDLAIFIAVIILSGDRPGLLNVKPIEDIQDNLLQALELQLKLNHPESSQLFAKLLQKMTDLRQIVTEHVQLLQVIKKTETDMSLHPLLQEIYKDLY", "assay": "qHTS assay for small molecule agonists of peroxisome proliferator-activated receptor gamma signaling (AID 588536; active = well fitted curve in the direction sought with a large enough effect in the signal ratio, with a control signal flat, not every such curve was filed as active; the % refers to the signal ratio)", "method_in_brief": "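PPAR-gamma-UAS-bla HEK293 cells in medium with 1% charcoal/dextran-treated FBS were exposed to compounds for 16 h at 37 C. Beta-lactamase activity was read with CCF4 substrate (405 nm excitation, 460/530 nm emission).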"}, "[5]": {"molecular_target": "Vitamin D3 receptor (Homo sapiens) (UniProt P11473)", "assay": "qHTS for Inhibitors of the vitamin D receptor (VDR): Hit Validation using a Fluorescein Assay (AID 602200)", "details": "VDR-coactivator binding, fluorescein fluorescence polarization", "method_in_brief": "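Compounds added to VDR ligand-binding domain (1.5 uM) with agonist LG19078 (5 uM) and 5 nM SRC2-3 fluorescein peptide, final concentrations. After 2 h at ambient temperature, polarization of fluorescein emission (Ex 495 nm/Em 520 nm) measured.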"}, "[6]": {"molecular_target": "Flap endonuclease 1 (Homo sapiens) (UniProt P39748)", "assay": "qHTS Assay for the Inhibitors of FEN1: Confirmatory Assay for Cherry-picked Compounds (AID 720498)", "details": "FEN1 flap cleavage, TAMRA/BHQ2 fluorogenic DNA substrate", "method_in_brief": "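FEN1 at 10 nM was preincubated with compound for 15 min at room temperature, then 50 nM (final) double-flap DNA substrate was added. TAMRA fluorescence released from the BHQ-2-quenched flap was read at 0 and 15 min (ex 525/em 598 nm).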"}, "[7]": {"molecular_target": "DNA polymerase eta (Homo sapiens) (UniProt Q9Y253)", "assay": "qHTS for Inhibitors of Polymerase Eta: Confirmatory Assay for Cherry-picked Compounds (AID 720502)", "details": "Pol eta primer extension, TAMRA/BHQ fluorescence, 10 min", "method_in_brief": "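The reaction starts with 50 nM final labeled DNA substrate added to Pol eta (10 nM) that had sat with compound for 15 min. TAMRA emission at 598 nm is read at 0 and 10 min.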"}, "[8]": {"assay": "qHTS for Inhibitors of the vitamin D receptor (VDR): Hit Validation using a Cytotoxicity Assay (AID 602204)", "method_in_brief": "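Luminescence proportional to cellular ATP reports viability. Cells (20,000 per well) rested 4 h, were treated with compounds for 18 h, then incubated 30 min with detection reagent. Controls: cycloheximide (high) and DMSO.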"}, "[9]": {"molecular_target": "Bifunctional 3'-5' exonuclease/ATP-dependent helicase WRN (Homo sapiens) (UniProt Q14191)", "assay": "qHTS for Inhibitors of WRN Helicase: Confirmatory Assay for Cherry-picked Compounds. (AID 720497)", "method_in_brief": "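WRN at 20 nM final was preincubated with compound for 15 min at room temperature; the reaction was started with 100 nM forked duplex oligonucleotide and 2 mM ATP (final). Red fluorescence (ex 525/em 598 nm) was read kinetically, with inhibition normalized to enzyme-only and buffer-only wells.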"}, "[10]": {"assay": "qHTS for Inhibitors of WRN Helicase: Thiazole Orange DNA Binding Counterscreen (AID 720499)", "method_in_brief": "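Compounds were pin-transferred into 50 nM unlabeled DNA premixed with 100 nM thiazole orange. After 15 min at room temperature, fluorescence (ex 480 nm, em 530 nm) was read; loss of signal flags dye displacement from nonspecific DNA binders.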"}, "[11]": {"molecular_target": "RecQ-like DNA helicase BLM (Homo sapiens) (UniProt P54132)", "sequence (P54132 whole entry, looked up)": "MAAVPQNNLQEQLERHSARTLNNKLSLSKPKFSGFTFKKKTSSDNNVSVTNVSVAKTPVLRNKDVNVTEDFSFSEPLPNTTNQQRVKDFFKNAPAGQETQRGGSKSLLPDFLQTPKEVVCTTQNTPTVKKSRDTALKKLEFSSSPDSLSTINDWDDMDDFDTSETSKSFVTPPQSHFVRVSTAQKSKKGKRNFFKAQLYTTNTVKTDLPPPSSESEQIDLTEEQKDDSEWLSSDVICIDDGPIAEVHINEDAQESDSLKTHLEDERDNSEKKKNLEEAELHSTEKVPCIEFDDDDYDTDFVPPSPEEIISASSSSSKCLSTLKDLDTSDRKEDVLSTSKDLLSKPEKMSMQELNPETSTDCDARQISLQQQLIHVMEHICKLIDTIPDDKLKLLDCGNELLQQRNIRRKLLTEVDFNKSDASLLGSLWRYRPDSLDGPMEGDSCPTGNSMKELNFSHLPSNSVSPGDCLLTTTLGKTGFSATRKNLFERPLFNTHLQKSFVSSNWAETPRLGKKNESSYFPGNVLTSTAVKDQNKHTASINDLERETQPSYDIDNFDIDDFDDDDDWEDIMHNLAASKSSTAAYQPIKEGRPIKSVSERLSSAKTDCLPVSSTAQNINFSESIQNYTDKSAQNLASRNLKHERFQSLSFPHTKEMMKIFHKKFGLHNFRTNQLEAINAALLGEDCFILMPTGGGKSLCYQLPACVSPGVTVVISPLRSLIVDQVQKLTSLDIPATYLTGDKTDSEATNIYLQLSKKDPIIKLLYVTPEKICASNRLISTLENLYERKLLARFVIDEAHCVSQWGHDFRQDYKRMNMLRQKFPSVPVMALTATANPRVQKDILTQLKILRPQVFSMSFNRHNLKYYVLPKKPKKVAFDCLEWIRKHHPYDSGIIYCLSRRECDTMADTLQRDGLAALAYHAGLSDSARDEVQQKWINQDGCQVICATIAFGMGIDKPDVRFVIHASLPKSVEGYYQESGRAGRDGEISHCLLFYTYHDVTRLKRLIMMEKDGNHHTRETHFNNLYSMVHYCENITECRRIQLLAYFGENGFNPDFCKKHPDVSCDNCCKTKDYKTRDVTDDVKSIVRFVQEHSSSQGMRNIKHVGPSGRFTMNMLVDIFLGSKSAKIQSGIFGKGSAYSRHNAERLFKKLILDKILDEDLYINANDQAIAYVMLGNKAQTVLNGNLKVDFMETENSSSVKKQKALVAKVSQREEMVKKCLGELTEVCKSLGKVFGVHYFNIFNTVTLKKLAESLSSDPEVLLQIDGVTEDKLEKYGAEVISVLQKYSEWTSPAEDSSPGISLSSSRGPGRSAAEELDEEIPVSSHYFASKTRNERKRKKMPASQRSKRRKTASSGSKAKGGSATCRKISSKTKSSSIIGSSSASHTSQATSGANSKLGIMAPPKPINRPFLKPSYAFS", "assay": "qHTS for Inhibitors of WRN Helicase: BLM Helicase Counterscreen for WRN Inhibitors (AID 720503)", "method_in_brief": "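BLM (1 nM) was preincubated with compounds for 15 min at room temperature in Tris-HCl pH 8.0, 50 mM NaCl, 2 mM MgCl2 buffer. Unwinding started with 100 nM DNA and 2 mM ATP (final); red fluorescence was read twice, 15 min apart.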"}, "[12]": {"molecular_target": "Luciferin 4-monooxygenase (Photinus pyralis) (UniProt P08659)", "sequence (P08659 whole entry, looked up)": "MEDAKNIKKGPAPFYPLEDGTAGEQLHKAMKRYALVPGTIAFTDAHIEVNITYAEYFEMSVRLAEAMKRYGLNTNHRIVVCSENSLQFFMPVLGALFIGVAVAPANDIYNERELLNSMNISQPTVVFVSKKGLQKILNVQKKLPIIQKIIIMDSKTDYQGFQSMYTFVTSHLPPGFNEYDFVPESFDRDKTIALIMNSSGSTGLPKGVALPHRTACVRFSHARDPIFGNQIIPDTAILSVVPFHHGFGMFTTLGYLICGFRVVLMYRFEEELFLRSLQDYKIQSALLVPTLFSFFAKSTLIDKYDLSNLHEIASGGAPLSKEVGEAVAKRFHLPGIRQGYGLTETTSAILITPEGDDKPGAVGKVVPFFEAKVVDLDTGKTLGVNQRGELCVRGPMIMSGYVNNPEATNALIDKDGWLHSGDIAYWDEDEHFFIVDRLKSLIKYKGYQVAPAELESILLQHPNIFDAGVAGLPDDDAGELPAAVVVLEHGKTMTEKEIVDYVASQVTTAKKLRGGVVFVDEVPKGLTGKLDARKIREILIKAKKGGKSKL", "assay": "Biochemical firefly luciferase enzyme assay for NPC (AID 624030)", "method_in_brief": "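Direct inhibition of firefly luciferase enzyme (10 nM final, 50 mM Tris Acetate) assessed by luminescence within 5 minutes. Percent activity scaled between DMSO and PTC124 positive control, with concentration-effect curves classified by fit quality and response.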"}, "[13]": {"assay": "S16 Schwann cell PMP22 intronic element firefly luciferase assay (AID 624032)", "method_in_brief": "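Luciferase reporter of PMP22 intronic-element expression in stably transfected S16 rat Schwann cells, read by ONE-Glo luminescence after 24 h compound exposure at 37 C. Activity scaled between DMSO (0%) and positive-control PTC124; concentration-effect curves quality-classified.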"}, "[14]": {"assay": "qHTS assay for small molecule disruptors of the mitochondrial membrane potential - 1 hr assay (AID 651754; calls by dose curve)", "method_in_brief": "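HepG2, 2,000 cells/well, overnight attachment; cpd or DMSO 1 hr, 37C/5% CO2; Mito-MPS dye 30 min, 37C; fluorescence monomer (490/535) and aggregate (540/590).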"}, "[15]": {"assay": "qHTS assay for small molecule disruptors of the mitochondrial membrane potential - 5 hr assay (AID 651755; calls by dose curve)", "method_in_brief": "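HepG2, 2,000 cells/well, overnight attach; cpd or DMSO 5 hr, 37C/5% CO2; Mito-MPS 30 min 37C; fluor 490/535 + 540/590 nm.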"}, "[16]": {"molecular_target": "Cytochrome P450 3A4 (Homo sapiens) (UniProt P08684)", "assay": "qHTS Assay for Activators of Cytochrome P450 3A4 (AID 885)", "method_in_brief": "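20nM CYP3A4 + 25uM Luciferin-PPXE (=KM), 200mM KPO4; cpd 10 min RT; NADPH regen, 60 min RT; stop w/ detection buffer, 20 min; luminescence. Normalized to 57 uM ketoconazole.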"}, "[17]": {"assay": "S16 Schwann cell viability assay (CellTiter-Glo assay) (AID 624031)", "method_in_brief": "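Luminescent ATP read-out (CellTiter-Glo) after 24 h compound exposure of native S16 rat Schwann cells at 37 °C. Signals were normalized between cell-free wells and DMSO-treated cells, set as 0% activity.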"}, "[18]": {"assay": "qHTS Assay for Identifying Gametocytocidal Compounds (AID 743244)", "details": "P. falciparum 3D7 stage III-V gametocytes, alamarBlue, 72 h; max response: stronger effect = lower value", "method_in_brief": "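Using 20,000 stage III–V 3D7 gametocytes per well, compounds were incubated 72 h under 37 °C/5% CO2. Viability was then assessed by 24 h alamarBlue reduction, measured fluorometrically at 525/598 nm.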"}, "[19]": {"assay": "qHTS screen for small molecules that inhibit ELG1-dependent DNA repair: Hit Confirmation in Cell-Based Luciferin Assay (AID 624247)", "details": "cell-free firefly luciferase luminescence counter-screen, ViewLux", "method_in_brief": "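Steps: dispense substrate; pin in compound or DMSO; add luciferase; image light output on CCD-based reader.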"}, "[20]": {"molecular_target": "ATPase family AAA domain-containing protein 5 (Homo sapiens) (UniProt Q96QE3)", "sequence (Q96QE3 whole entry, looked up, the tested form may be a part)": "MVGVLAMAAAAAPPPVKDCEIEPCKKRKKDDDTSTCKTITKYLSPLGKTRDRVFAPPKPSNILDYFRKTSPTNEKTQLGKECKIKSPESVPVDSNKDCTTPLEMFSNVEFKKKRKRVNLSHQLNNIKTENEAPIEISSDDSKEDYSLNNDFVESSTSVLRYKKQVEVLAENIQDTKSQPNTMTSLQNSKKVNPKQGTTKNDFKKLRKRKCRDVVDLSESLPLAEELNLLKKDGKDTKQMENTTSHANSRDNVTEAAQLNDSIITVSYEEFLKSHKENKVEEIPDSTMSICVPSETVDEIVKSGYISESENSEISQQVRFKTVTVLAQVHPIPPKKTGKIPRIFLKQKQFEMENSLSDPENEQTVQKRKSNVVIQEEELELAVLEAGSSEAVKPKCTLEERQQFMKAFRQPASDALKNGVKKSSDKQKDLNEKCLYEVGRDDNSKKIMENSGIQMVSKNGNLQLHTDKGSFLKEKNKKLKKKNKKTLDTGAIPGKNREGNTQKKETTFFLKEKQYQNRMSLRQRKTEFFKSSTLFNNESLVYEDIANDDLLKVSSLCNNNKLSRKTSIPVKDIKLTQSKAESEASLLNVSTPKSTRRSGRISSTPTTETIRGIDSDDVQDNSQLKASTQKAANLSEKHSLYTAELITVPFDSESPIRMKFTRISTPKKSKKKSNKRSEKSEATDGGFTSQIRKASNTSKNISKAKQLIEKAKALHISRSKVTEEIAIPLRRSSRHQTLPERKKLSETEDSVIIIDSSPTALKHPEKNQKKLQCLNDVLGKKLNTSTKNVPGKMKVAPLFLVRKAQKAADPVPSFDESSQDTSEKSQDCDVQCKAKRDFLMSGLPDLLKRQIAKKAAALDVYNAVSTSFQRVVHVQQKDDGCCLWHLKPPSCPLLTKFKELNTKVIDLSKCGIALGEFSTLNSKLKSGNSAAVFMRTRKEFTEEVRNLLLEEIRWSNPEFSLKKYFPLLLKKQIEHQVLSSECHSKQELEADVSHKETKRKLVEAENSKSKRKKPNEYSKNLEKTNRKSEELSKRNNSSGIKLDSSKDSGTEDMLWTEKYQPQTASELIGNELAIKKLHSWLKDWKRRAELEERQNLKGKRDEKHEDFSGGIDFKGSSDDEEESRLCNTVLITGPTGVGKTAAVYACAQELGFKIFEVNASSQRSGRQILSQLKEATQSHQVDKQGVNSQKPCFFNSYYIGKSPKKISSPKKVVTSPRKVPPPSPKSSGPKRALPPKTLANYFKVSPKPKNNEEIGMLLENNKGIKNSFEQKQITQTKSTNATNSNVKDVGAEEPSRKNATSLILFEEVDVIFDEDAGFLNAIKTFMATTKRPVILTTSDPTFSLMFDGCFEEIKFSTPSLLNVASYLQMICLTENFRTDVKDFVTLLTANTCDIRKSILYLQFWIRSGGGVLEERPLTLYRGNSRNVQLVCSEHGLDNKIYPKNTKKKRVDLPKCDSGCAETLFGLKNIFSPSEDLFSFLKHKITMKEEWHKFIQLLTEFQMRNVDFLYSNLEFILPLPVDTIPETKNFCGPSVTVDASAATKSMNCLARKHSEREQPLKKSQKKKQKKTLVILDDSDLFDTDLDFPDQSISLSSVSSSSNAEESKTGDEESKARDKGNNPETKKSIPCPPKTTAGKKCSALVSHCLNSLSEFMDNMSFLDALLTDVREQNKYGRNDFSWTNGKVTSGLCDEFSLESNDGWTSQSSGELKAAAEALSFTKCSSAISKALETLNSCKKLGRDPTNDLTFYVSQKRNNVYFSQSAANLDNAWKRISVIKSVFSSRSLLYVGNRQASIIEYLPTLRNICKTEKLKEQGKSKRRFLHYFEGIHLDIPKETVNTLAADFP", "assay": "HTS assay for small molecules that inhibit ELG1-dependent DNA repair in human embryonic kidney (HEK293T) cells expressing luciferase-tagged ELG1: Hit Confirmation (AID 624248)", "details": "HEK293T ELG1-luciferase levels, luminescence; cells co-treated with 5-fluorouridine", "method_in_brief": "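Suppression of ELG1-luciferase signal was read by ONE-Glo luminescence in HEK293T reporter cells after 16 h at 37 C co-treatment with compound and 5-fluorouridine as DNA-damaging agent.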"}, "[21]": {"molecular_target": "ATPase family AAA domain-containing protein 5 (Homo sapiens) (UniProt Q96QE3)", "assay": "qHTS screen for small molecules that inhibit ELG1-dependent DNA repair in human embryonic kidney (HEK293T) cells expressing luciferase-tagged ELG1: Hit Confirmation using MMS Stimulated ELG1 (AID 624249)", "details": "HEK293T luciferase-tagged ELG1 level", "method_in_brief": "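ELG1-luciferase HEK293T cells were plated at 2,000 cells/well, and about 5 h later test compounds were pin-transferred alongside MMS (final 10 µM). After 16 h, luciferase activity was read with Amplight reagent; hits suppress the signal.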"}, "[22]": {"assay": "qHTS screen for small molecules that inhibit ELG1-dependent DNA repair: Hit Confirmation with MMS Viability (AID 624251)", "details": "Cell viability with MMS", "method_in_brief": "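Luminescent ATP read-out (CellTiter-Glo) gives viability of ELG1-luc HEK293T cells exposed to compounds together with 10 µM methyl methanesulfonate for 16 h.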"}}, "note": "Records with an inconclusive call do not appear. Some of the results follow. Active and inactive are the calls of the source. Unless noted, calls follow the shape of the dose curve; as a rule, active = well fitted curve in the direction sought with a large enough effect; inconclusive = small, poorly fitted or top-dose-only effect, or another doubt; inactive = no such curve, though single readings can be large; an effect the other way counts as inactive or inconclusive. For activity change % (negative = inhibition) in this document: series mostly up to about 77 µM; % is scaled to controls: 0 for no effect and ±100 for the full control effect."}
{"smiles": "[CH3][Sn]([CH3])([Cl])[Cl]", "values": [{"measurement": "max response", "setting": "[1]", "result": 1.89, "unit": "%"}, {"measurement": "Potency", "setting": "[2]", "result": "inactive"}, {"measurement": "activity change % (negative = inhibition)", "setting": "[3]", "result": "0.969% (inactive)"}]}
{"smiles": "CCOC(=O)C(C)Oc1ccc(Oc2nc3ccc(Cl)cc3o2)cc1", "note": "(stereo not given)", "values": [{"measurement": "Potency", "setting": "[4]", "result": "inactive"}]}
{"smiles": "CC(C)NC(=O)N1CC(=O)N(c2cc(Cl)cc(Cl)c2)C1=O", "values": [{"measurement": "Potency", "setting": "[4]", "result": "inactive"}, {"measurement": "activity change % (negative = inhibition)", "setting": "[3]", "result": "4.77% (inactive)"}]}
{"smiles": "O=C1NC(=O)N(c2ccccc2)C(=O)/C1=C/c1ccc([N+](=O)[O-])s1", "values": [{"measurement": "Potency", "setting": "[5]", "result": "20 µM (active)"}, {"measurement": "Potency", "setting": "[6]", "result": "19 µM (active)"}, {"measurement": "Potency", "setting": "[7]", "result": "30.1 µM (active)"}]}
{"smiles": "O=C(O)CCn1cc(C=C2C(=O)NC(=S)NC2=O)c(-c2cccc(Br)c2)n1", "values": [{"measurement": "outcome", "setting": "[8]", "result": "inactive"}, {"measurement": "outcome", "setting": "[9]", "result": "inactive"}, {"measurement": "outcome", "setting": "[10]", "result": "inactive"}, {"measurement": "outcome", "setting": "[11]", "result": "inactive"}]}
{"smiles": "Cc1ccnc(-n2c(C)cc(/C=C3\\C(=O)NC(=S)N(C)C3=O)c2C)c1", "values": [{"measurement": "outcome", "setting": "[8]", "result": "inactive"}]}
{"smiles": "[O-][N+](=Nc1ccccc1)c1ccccc1", "values": [{"measurement": "Potency", "setting": "[12]", "result": "12.8 µM (active)"}, {"measurement": "Potency", "setting": "[13]", "result": "inactive"}]}
{"smiles": "Oc1cc(Cl)cc(Cl)c1Cl", "values": [{"measurement": "Potency", "setting": "[14]", "result": "42.2 µM (active)"}, {"measurement": "Potency", "setting": "[15]", "result": "42.2 µM (active)"}]}
{"smiles": "CNC[C@H](O)c1ccc(OC(=O)C(C)(C)C)c(OC(=O)C(C)(C)C)c1", "values": [{"measurement": "Potency", "setting": "[16]", "result": "inactive"}]}
{"smiles": "COc1cc(-c2ccc(-[n+]3nc(-c4ccccc4)nn3-c3ccc([N+](=O)[O-])cc3)c(OC)c2)ccc1-[n+]1nc(-c2ccccc2)nn1-c1ccc([N+](=O)[O-])cc1", "values": [{"measurement": "Potency", "setting": "[17]", "result": "28.7 µM (active)"}, {"measurement": "Potency", "setting": "[18]", "result": "5.62 µM (active)"}]}
{"smiles": "CC(=O)[O][Sn]([c]1ccccc1)([c]1ccccc1)[c]1ccccc1", "values": [{"measurement": "Potency", "setting": "[19]", "result": "1.99 µM (active)"}, {"measurement": "Potency", "setting": "[20]", "result": "1.58 µM (active)"}, {"measurement": "Potency", "setting": "[21]", "result": "0.281 µM (active)"}, {"measurement": "Potency", "setting": "[22]", "result": "0.281 µM (active)"}]}
